Source: PubChem BioAssay
Values joined by “and” are separate entries in the source; they are usually repeats but may differ in a detail not shown here. Identical values can stand only once. Active and inactive are the calls of the source.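 The calls were made as follows, unless noted: active = thallium flux through the channel raised or lowered by more than 3 SD from vehicle-only wells, actives on both sides; inactive = the rest.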

Legend:
[1] = Wnt pathway potentiators raising nuclear beta-catenin – imaging, WNT3A-conditioned medium, mouse C2C12, NPC library, primary screen (AID 1117326; in the data active = nuclear beta-catenin stimulation mostly above about 4.2%, no sharp cut-off; inactive = mostly below about 10%); conditions: stronger effect = higher value
[2] = stimulators of insulin release from INS-1E, primary screen, cell-based, 5 mM glucose, NPC library (AID 1117329;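 active = compound raises insulin release from rat beta cells at 5 mM glucose, no numeric limit stated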); conditions: rat INS-1E insulin secretion, at 10 µM, stronger effect = higher value
[3] = growth inhibition of GSK3B-pretreated HCT116 cells – cell-based, CellTiter-Glo, 0.2 to 20 µM (AID 1117336;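 active = compounds lowering colon cancer cell viability after pretreatment blocking the GSK3B kinase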); conditions: HCT116 viability after GSK3B inhibitor, at 20 µM, stronger effect = higher value
[4] = inhibition of endothelial tube formation, primary screen, imaging, VEGF stimulated, CD31 staining, tube area, NPC library (AID 1117340;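 active = compound that reduces growth-factor-driven endothelial tube area in a mixed cell culture, no cutoff stated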); conditions: VEGF-stimulated ADSC/ECFC co-culture, at 10 µM, stronger effect = higher value
[5] = GLP1 release stimulators, primary, NCI-H716, NPC library (AID 1117341;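 active = compound raises GLP1 secretion from the human gut endocrine cells, with no numeric limit stated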); conditions: NCI-H716 cells, at 10 µM, stronger effect = higher value
[6] = HCT116 colon cancer cell growth inhibition, primary screen, CellTiter-Glo luminescence, NPC library (AID 1117342;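 active = compounds that lower survival of HCT116 colon cancer cells in the luminescence readout, no numeric limit stated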); conditions: at 20 µM (top of the series)
[7] = reduced SW480 viability measured with CellTiter-Glo, NPC library, primary (AID 1117343;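 active = compounds that lower viability of the colon cancer cells in the luminescence readout, with no numeric limit stated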); conditions: CellTiter-Glo luminescence; at 20 µM (top of the series)
[8] = NPC library primary testing for decreased DLD-1 cell viability via CellTiter-Glo (AID 1117346;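 active = compounds that lower survival of DLD-1 colon cancer cells in the luminescence readout, no cutoff given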); conditions: DLD-1 viability, CellTiter-Glo luminescence; at 20 µM (top of the series)
[9] = molecular target: 6-phosphogluconate dehydrogenase, decarboxylating (Homo sapiens) (UniProt P52209); assay: inhibition of human phosphogluconate dehydrogenase – biochemical, recombinant enzyme, NADPH absorbance, primary screen (AID 1159550;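 active = at least 20% inhibition of 6-phosphogluconate dehydrogenase activity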); conditions: recombinant 6PGD, NADPH absorbance 341 nm; at 10 µM; stronger effect = higher value
[10] = modulation of C. elegans fzo-1 (AID 1259413; call rule not given here;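 also: fzo-1 mutant C. elegans worms in liquid wells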); conditions: C. elegans fzo-1 modulator screen, mean read-out; stronger effect = higher value
[11] = EMT-state selective cytotoxicity in co-culture – imaging, PC-3E GFP, TEM4-18 mCherry, primary screen (AID 1345086;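 active = compounds killing one labelled cell type while sparing the other, by normalised counts and ratio limits, not self-fluorescent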;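 as to all read-outs here: cells exposed to compound for 72 h before imaging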;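 as to red/green cell ratio (normalised): normalised mesenchymal count divided by normalised epithelial count so high means epithelial killing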); conditions: PC-3E GFP / TEM4-18 mCherry co-culture, imaging cell counts, at 1 µM; for red/green cell ratio (normalised): actives lie on both sides, counts scaled to control wells, 1 = unselective
[12] = viability loss with induced miR-34 in A549 – imaging, A549 dox-inducible miR-34, nuclei and caspase counts, primary screen (AID 1347080;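 active = compounds whose cell count with miR-34 switched on is under 0.7 times the count with it off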); conditions: A549 miR-34 inducible, Hoechst nuclei count, 48 h
[13] = MELAS cybrid and Rieske KO viability enhancers – cell-based, MELAS cybrids, Rieske KO mouse fibroblasts, CellTiter-Glo, primary screen (AID 1508586;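 active = mean z-score across replicates of 1.96 or higher in either the MELAS or the Rieske mutant cell line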;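 also: z relative to plate mean and SD of compound and empty wells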); conditions: low glucose
[14] = molecular target: NAD(+) hydrolase SARM1 (Homo sapiens) (UniProt Q6SZW1); assay: blocking NAD cleavage by SARM1 SAM-TIR – cell lysate, NAD-Glo luminescence (AID 1508614;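 active = compound whose remaining NAD level is above about 45 nM, limit read from the data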;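 also: higher remaining NAD means stronger inhibition of SARM1 NADase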); conditions: SAM-TIR HEK293T lysate NADase, at 1 µM, stronger effect = higher value
[15] = molecular target: Mitogen-activated protein kinase 7 (Homo sapiens) (UniProt Q13164); assay: Gal4-ERK5 driven luciferase induction – cell-based, HTS, primary screen (AID 1508626;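 active = luciferase signal above three times the same-plate solvent-only control wells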;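 also: luciferase driven by Gal4-ERK5 fusion binding five Gal4 sites before minimal TATA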); conditions: HeLa Gal4-ERK5 transactivation, 18 h, at 5 µM, stronger effect = higher value
F380Y = assay: BK channel mutant inhibitors and activators – cell-based, U2OS BacMam, thallium flux, beta subunits, selectivity assay, profiling panel (AID 1259406); conditions: U2OS BacMam BK variants, at 30 µM;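 also: initial slope of Thallos dye fluorescence rise after thallium is added; log ratio against the mean of 0.3% DMSO vehicle wells on the same plate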
F380Y/beta1 = assay: as above; conditions: U2OS BacMam BK variants, at 30 µM
F380Y/beta2Delta = assay: as above; conditions: U2OS BacMam BK variants, at 30 µM
[16] = measured here: epithelial PC-3E GFP cell survival
[17] = measured here: mesenchymal TEM4-18 mCherry cell survival
[18] = MELAS cybrid survival, CellTiter-Glo 48 h, stronger effect = higher value
[19] = Rieske KO mouse fibroblast survival, CellTiter-Glo 72 h

Sequence of 6-phosphogluconate dehydrogenase, decarboxylating (Homo sapiens) (P52209 whole entry, looked up): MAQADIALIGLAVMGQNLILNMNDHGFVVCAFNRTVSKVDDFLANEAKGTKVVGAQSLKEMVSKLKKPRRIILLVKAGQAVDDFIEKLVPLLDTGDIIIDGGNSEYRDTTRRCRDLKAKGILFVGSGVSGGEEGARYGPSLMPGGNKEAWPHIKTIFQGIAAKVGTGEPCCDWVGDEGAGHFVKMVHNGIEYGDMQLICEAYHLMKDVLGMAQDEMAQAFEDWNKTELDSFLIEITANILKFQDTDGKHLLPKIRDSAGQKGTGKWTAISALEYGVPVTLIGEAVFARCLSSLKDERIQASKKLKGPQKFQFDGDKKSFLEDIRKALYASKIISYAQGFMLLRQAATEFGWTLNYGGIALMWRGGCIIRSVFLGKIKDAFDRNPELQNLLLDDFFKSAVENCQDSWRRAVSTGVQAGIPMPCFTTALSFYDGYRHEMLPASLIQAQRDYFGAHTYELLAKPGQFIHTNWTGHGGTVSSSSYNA
Sequence of NAD(+) hydrolase SARM1 (Homo sapiens) (Q6SZW1 whole entry, looked up, the tested form may be a part): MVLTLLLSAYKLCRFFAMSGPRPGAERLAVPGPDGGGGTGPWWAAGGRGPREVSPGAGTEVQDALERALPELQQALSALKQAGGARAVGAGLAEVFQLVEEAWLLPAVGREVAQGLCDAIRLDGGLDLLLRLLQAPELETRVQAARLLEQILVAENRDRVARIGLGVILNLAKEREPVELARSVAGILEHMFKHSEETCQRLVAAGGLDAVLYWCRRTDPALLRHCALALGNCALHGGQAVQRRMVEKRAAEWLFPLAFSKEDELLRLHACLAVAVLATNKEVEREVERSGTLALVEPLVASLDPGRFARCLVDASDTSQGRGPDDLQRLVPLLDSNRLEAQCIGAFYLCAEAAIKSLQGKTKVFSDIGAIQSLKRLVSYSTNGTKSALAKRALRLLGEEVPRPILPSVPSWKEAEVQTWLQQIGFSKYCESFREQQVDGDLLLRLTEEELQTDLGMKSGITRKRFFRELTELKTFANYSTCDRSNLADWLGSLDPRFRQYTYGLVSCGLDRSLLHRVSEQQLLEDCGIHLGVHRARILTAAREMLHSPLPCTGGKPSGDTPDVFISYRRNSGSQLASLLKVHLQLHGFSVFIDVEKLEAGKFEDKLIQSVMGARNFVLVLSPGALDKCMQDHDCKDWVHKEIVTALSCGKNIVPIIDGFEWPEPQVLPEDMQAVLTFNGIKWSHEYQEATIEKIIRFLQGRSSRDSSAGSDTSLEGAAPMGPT
Sequence of Mitogen-activated protein kinase 7 (Homo sapiens) (Q13164 whole entry, looked up, the tested form may be a part): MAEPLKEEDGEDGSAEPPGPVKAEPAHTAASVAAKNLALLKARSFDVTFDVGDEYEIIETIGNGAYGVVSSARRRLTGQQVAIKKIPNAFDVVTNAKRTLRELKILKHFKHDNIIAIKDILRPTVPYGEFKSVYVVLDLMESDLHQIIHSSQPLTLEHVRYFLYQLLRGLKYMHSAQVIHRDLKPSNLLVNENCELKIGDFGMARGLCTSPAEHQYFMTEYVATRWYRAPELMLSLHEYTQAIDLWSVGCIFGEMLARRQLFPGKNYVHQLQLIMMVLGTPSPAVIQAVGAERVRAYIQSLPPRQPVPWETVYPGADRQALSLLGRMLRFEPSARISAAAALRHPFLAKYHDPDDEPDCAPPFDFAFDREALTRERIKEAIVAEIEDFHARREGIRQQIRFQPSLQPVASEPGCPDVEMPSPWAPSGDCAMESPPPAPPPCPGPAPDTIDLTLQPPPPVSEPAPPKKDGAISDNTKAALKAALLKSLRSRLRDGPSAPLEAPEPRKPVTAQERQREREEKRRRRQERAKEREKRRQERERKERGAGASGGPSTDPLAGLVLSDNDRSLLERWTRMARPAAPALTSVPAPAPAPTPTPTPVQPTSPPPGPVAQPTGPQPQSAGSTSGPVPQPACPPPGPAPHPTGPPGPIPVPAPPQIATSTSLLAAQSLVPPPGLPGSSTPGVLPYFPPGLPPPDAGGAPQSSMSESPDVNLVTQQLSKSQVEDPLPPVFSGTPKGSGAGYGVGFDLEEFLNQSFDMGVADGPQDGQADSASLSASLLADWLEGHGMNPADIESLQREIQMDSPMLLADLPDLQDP

## CC(=O)CC(c1ccccc1)c1c(O)c2ccccc2oc1=O (configuration not stated)
[1]; at 10 µM
  nuclear beta-catenin stimulation: 3.2% (inactive)
[1]; stimulation, at 2 µM
  nuclear beta-catenin stimulation: 0.2%
[2]
  insulin secretion stimulation: 0.2% (inactive)
[3]
  viability decrease: -5.05% (inactive)
[4]
  tube area decrease: -0.7% (inactive)
[5]
  GLP1 secretion stimulation: 3.5% (inactive)
[6]
  inhibition of viability: -17.8% (inactive)
[7]
  viability decrease (inhibition): 32.5% (inactive)
[8]
  viability decrease (inhibition): 7% (inactive)
[9]
  inhibition: 6.78% (inactive)
[10]
  mean signal: 249 (inactive)
[11]
  red/green cell ratio (normalised): 0.98 (inactive)
[11]; [16]
  normalised cell number: 1.05
[11]; [17]
  normalised cell number: 1.02
[12]; stronger effect = lower value, cell number ratio, induced over uninduced
  fold change: 0.928 (inactive) and 0.882 (inactive) and 0.918 (inactive)
[12]; measured here: relative caspase fold change +Dox/-Dox
  fold change: 1.54 and 1.82 and 3.53
[12]; measured here: total cells with miR-34 induction, stronger effect = lower value
  cell count: 10300 and 5280 and 12200
[12]; measured here: total cells without miR-34 induction
  cell count: 11100 and 5980 and 13300
[13]; [18]
  z-score: -0.697 (inactive)
[13]; [19]
  z-score: -0.222
[14]
  remaining NAD: 10 nM (inactive)
[15]
  luciferase signal: 136 AU (inactive)
F380Y
  log fold change Tl+ flux: -0.00266 (inactive)
F380Y/beta1
  log fold change Tl+ flux: -0.0341 (inactive)
F380Y/beta2Delta
  log fold change Tl+ flux: 0.0322 (inactive)

## NS(=O)(=O)c1cc2c(cc1Cl)NCNS2(=O)=O
[1]; at 10 µM
  nuclear beta-catenin stimulation: 0.4% (inactive)
[1]; stimulation, at 2 µM
  nuclear beta-catenin stimulation: 0.8%
[2]
  insulin secretion stimulation: -1.9% (inactive)
[3]
  viability decrease: -1.55% (inactive)
[4]
  tube area decrease: -9% (inactive)
[5]
  GLP1 secretion stimulation: -0.3% (inactive)
[6]
  inhibition of viability: 0.1% (inactive)
[7]
  viability decrease (inhibition): 5.4% (inactive)
[8]
  viability decrease (inhibition): -1% (inactive)
[9]
  inhibition: -1.9% (inactive)
[10]
  mean signal: 233 (inactive)
[11]
  red/green cell ratio (normalised): 0.89 (inactive)
[11]; [16]
  normalised cell number: 1.24
[11]; [17]
  normalised cell number: 1.11
[13]; [18]
  z-score: -0.267 (inactive) and -0.584 (inactive)
[13]; [19]
  z-score: 0.408 and -0.255
[14]
  remaining NAD: 10 nM (inactive)
[15]
  luciferase signal: 96 AU (inactive)
F380Y
  log fold change Tl+ flux: -0.0347 (inactive)
F380Y/beta1
  log fold change Tl+ flux: -0.00418 (inactive)
F380Y/beta2Delta
  log fold change Tl+ flux: -0.0515 (inactive)

## O=C(O)c1cccnc1
[1]; at 10 µM
  nuclear beta-catenin stimulation: -0.4% (inactive)
[1]; stimulation, at 2 µM
  nuclear beta-catenin stimulation: -0.5%
[2]
  insulin secretion stimulation: -1.6% (inactive)
[3]
  viability decrease: -0.65% (inactive)
[4]
  tube area decrease: -17.1% (inactive)
[5]
  GLP1 secretion stimulation: -5.4% (inactive)
[6]
  inhibition of viability: -15.8% (inactive)
[7]
  viability decrease (inhibition): 37.9% (inactive)
[8]
  viability decrease (inhibition): 4.6% (inactive)
[9]
  inhibition: -13.9% (inactive)
[10]
  mean signal: 255 (inactive)
[11]
  red/green cell ratio (normalised): 1.22 (inactive)
[11]; [16]
  normalised cell number: 0.91
[11]; [17]
  normalised cell number: 1.11
[13]; [18]
  z-score: -0.357 (inactive) and 0.00203 (inactive)
[13]; [19]
  z-score: 0.576 and -0.807
[14]
  remaining NAD: 10 nM (inactive)
[15]
  luciferase signal: 44 AU (inactive)
F380Y
  log fold change Tl+ flux: -0.0113 (inactive)
F380Y/beta1
  log fold change Tl+ flux: 0.00202 (inactive)
F380Y/beta2Delta
  log fold change Tl+ flux: 0.0201 (inactive)
